Screening results: PubChem, National Center for Advancing Translational Sciences (NCATS)
Giardia FBPA inh: Giardia lamblia aldolase inhibition; purified Giardia FBPA; Potency, µM (titrated, usually from 59.6 µM), inactives show top-dose activity, negative = inhibition, usual class: inhibitors; actives 0.71% (n = 290,000); A8B2U2; further: nearly all actives have a fitted effect of over 55% in size
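Giardia FBPA (40 nM reagent) was preincubated 10 min at RT with compound (up to 57.5 uM final), then substrate plus GAPDH/TPI/NAD/arsenate coupling system with diaphorase/resazurin was added; resorufin fluorescence (525/598 nm) was read after 20 min.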
Sm TGR block: S. mansoni TGR enzyme inhibition; AID 485364; actives 3% (n = 360,000); Potency, µM (titrated, usually from 114 µM), without a hit: top-dose activity change, negative = inhibition, hits mostly inhibitors; Q962Y6; purified TGR, DTNB reduction, TNB absorbance 405 nm; further: nearly all actives have a fitted effect of over 60% in size
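First, TGR (20 nM dispensed) and NADPH were mixed with compound. Second, a 15 min room-temperature incubation followed. Third, further NADPH and then DTNB were added to start the reaction. Finally, TNB absorbance was monitored kinetically.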
AmpC inh no detg: AmpC beta-lactamase inhibition without detergent. AmpC nitrocefin hydrolysis, absorbance 480 nm, 0.0001% Triton. Potency, µM (top dose mostly 57.1 µM), inactives show top-dose activity change, negative = inhibition, most hits filed as inhibitors. actives 0.52% (n = 330,000). AID 485341;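 further: plate controls were no compound for no effect and no enzyme for full effect; nearly all actives have a fitted effect of over 20% in size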
Target sequence (P00811 whole entry, looked up): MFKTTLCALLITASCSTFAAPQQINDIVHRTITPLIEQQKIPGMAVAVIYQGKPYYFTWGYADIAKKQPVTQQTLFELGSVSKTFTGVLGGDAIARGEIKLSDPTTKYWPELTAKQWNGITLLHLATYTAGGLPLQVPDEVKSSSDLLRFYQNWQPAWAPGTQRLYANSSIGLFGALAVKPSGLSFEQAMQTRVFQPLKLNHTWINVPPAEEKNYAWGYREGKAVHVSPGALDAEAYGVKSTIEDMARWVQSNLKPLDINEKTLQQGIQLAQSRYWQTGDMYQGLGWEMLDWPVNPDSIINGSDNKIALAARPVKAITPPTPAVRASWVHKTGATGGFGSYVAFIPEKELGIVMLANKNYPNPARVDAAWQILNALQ
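AmpC (5.3 nM in the dispensed reagent) in 20 mM phosphate pH 7.0 with 0.01% (detergent screen) or 0.0001% Triton X-100 was preincubated with compounds for 15 min at room temperature. Nitrocefin was then added from an 800 uM solution, and hydrolysis was followed at 480 nm.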
AmpC inh detg: AmpC beta-lactamase inhibition with detergent present; P00811; AmpC hydrolysis of nitrocefin, absorbance 480 nm, 0.01% Triton; Potency, µM (top dose mostly 114 µM), for inactives: top-dose activity change, negative = inhibition, most hits filed as inhibitors; actives 0.041% (n = 370,000);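 further: 0% = no-compound wells and -100% = no-enzyme wells; nearly all actives have a fitted effect of over 25% in size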
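AmpC (5.3 nM in the dispensed reagent) in 20 mM phosphate pH 7.0 with 0.01% (detergent screen) or 0.0001% Triton X-100 was preincubated with compounds for 15 min at room temperature. Nitrocefin was then added from an 800 uM solution, and hydrolysis was followed at 480 nm.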
* hit, by the source's call; ? = inconclusive; · = no result shown; ! = a repeat was not active; [ ] = dose if it differs, or a comment. Rows were chosen to be rich in hits. Some 3.6% of all compounds tested hit in one or more screens of this group. The call rests on the fitted dose curve; in most records, active means well fitted curve in the direction sought with a large enough effect; inconclusive means small, poorly fitted or top-dose-only effect, or another doubt; inactive means no such curve, though single readings can be large; an effect the other way counts as inactive or inconclusive. Unless noted, on the % scale 0 is the no-effect control and ±100 the full control effect; potency means the concentration at half of the fitted maximal effect.

SMILES | Giardia FBPA inh | Sm TGR block | AmpC inh no detg | AmpC inh detg
CC(NC(=S)Nc1ccc([N+](=O)[O-])cc1)c1ccncc1 (configuration not stated) | 1% | 45µM* | -38% | 0%
N#CC1=C2SCN(c3ccccc3)CN2C(=O)CC1c1ccccc1Cl (configuration not stated) | ? | 22µM* | -43% | -13%
Cc1ccc(OCCN(C)C(=O)C2CCC(=O)N(CCCN3CCCC3=O)C2)cc1 (configuration not stated) | 7% | 9% | -7% | 2%
O=C(/C=C/c1ccccc1)N1CCN(C(=O)c2ccco2)CC1 | 3% | 10% | -19% | -3%
CC[n+]1c(C)n(C)c2cc(S(=O)(=O)N(C)C)ccc21 | 4% | 50µM* | -15% | -4%
Cc1ccc(CNC(=O)Nc2ccc(F)cc2)n1C | -17% | 14µM* | 4% | ?
Cc1cc(C)cc(NC(=O)CSc2ccc(-c3ccccn3)nn2)c1 | · | 0% | -5% | 1%
O=C(NC1CCCCCC1)c1ccc(CS(=O)Cc2cccc(Cl)c2)o1 (configuration not stated) | · | 56µM* | 72% | 6%
CCOc1ccc(NC(=O)CN(C)C(=O)c2ccc(OCC3CCCO3)cc2)cc1OCC (configuration not stated) | · | 7% | 62% | 6%
Cc1nn(C(C)C(=O)N/N=C/c2ccc(N(C)C)cc2)c(C)c1[N+](=O)[O-] (configuration not stated) | -1% | 0% | -19% | -1%
O=C1NC(Cc2c[nH]c3ccccc23)C(=O)N1Cc1ccc(CN2C(=O)NC(Cc3c[nH]c4ccccc34)C2=O)cc1 (configuration not stated) | -5% | 21% | 7% | -5%
N#CCCn1c(SCC(=O)NCc2ccco2)nc2ccccc21 | -5% | 40µM* | -9% | -8%
O=C(CSc1oc(-c2ccco2)nc1S(=O)(=O)c1ccc(Cl)cc1)NCC1CCCO1 (configuration not stated) | -9% | 50µM* | 22% | -5%
CCN(CC)c1ccc(C=NCCNS(=O)(=O)c2ccc(C)cc2)cc1 | -14% | 1% | 26% | 9%
OC(C#CCN1CCCCCC1)(c1ccccc1)c1cccnc1 (configuration not stated) | ? | 14µM* | -7% | 9%
O=C(c1ccc([N+](=O)[O-])o1)N(Cc1nnc(-c2ccccc2Cl)o1)C1CC1 | · | 50µM* | -7% | 3%
CCOc1ccc(N(C)C(=O)CCc2nnc3ccc(N4CCC5(CC4)OCCO5)nn23)cc1 | -6% | -18% | 58% | -11%
COc1cc(NC(=O)c2nn(C)c3c2CS(=O)(=O)c2ccccc2-3)cc(OC)c1 | 5% | 13% | 96% | 0%
O=C(NCc1ccccc1)c1ccc(CS(=O)Cc2ccc(Cl)cc2)o1 (configuration not stated) | 11% | ? | 43% | 3%
CC/C=C\C/C=C\C/C=C\CCCCCCCC(=O)O | 8% | 35µM* | 61% | ?
Cn1ncc(S(=O)(=O)Cc2ccccc2)c(Cl)c1=O | -13% | 0.16µM* | 0% | -3%
COc1ccc(N2CCN(C(c3ccccc3F)c3sc4nc(-c5ccco5)nn4c3O)CC2)cc1 (configuration not stated) | · | 9% | · | 0%
COc1ccc2c(c1)c(C(O)CN1CCC3(CC1)OCCO3)c(C)n2C (configuration not stated) | -5% | 25µM* | 5% | ?
Cc1ccc(-c2nnn(CC(=O)N(Cc3ccco3)C(C(=O)NC(C)(C)C)c3cccs3)n2)o1 (configuration not stated) | -9% | 18µM* | -12% | -11%
CCC(=O)CC | 14µM* | · | · | ·
SMILES | Giardia FBPA inh | Sm TGR block | AmpC inh no detg | AmpC inh detg
O=S(=O)(CCN1CCN(c2ccccn2)CC1)c1ccc(Cl)cc1Cl | 7% | 10% | 43% | 7%
Cn1c(SCC(=O)N2c3ccccc3Sc3ccc(Cl)cc32)nnc1-c1ccco1 | 2% | -27% | -8% | -10%
COc1ccc(-c2noc(-c3ccc(N4CCCC4)c([N+](=O)[O-])c3)n2)cc1 | · | 3% | · | 14%
CCCCN(C(=O)CCn1c(=O)oc2ccccc21)c1ccccc1 | -3% | 25µM*! | 30% | -3%
COc1cc(OC)c(C2CC(=O)N3CN(c4ccccc4)CSC3=C2C#N)cc1OC (configuration not stated) | ? | 10µM* | -6% | -10%
O=c1[nH]cnc2c1ncn2C1OC(CO)C(O)C1O (configuration not stated) | -2% | · | · | ·
Cc1[nH]c2ccccc2c1C(=O)CN1CC(C)OC(C)C1 (configuration not stated) | 2% | 32µM* | -10% | 10%
Cc1ccc(C(=O)Nc2ccc3c(c2)OCCO3)cc1 | -2% | 9% | -5% | -7%
Cc1ccc(NC(=O)C(Cc2ccccc2)NS(=O)(=O)c2cccc3nsnc23)c(C)c1 (configuration not stated) | · | -17% | · | 0%
O=C(CCc1nnc2n(CCc3ccccc3)c(=O)c3ccccc3n12)NCCCN1CCCCC1 | · | 4% | 26% | 1%
O=C(N/N=C/C1=C(N2CCOCC2)C(=C\c2ccccc2)/CC1)Nc1ccccc1 | 5% | -6% | -23% | 1%
Cc1cc(C)cc(NC(=O)C(OC(=O)c2ccc(NC(=O)CC#N)cc2)c2ccccc2)c1 (configuration not stated) | · | -2% | 11µM* | -10%
CCOc1ccc(-n2c(SCC(=O)Nc3ccc(F)cc3)nc3c([nH]c4ccccc43)c2=O)cc1 | · | -4% | · | 5%
O=c1[nH]c2ccc(NC(=S)Nc3ccc(Cl)cc3Cl)cc2[nH]1 | -11% | 11µM* | -21% | -4%
CCCCn1c(C)cc2c(c1=O)C1O[C@](c3ccc(OC)cc3)(Cc3cc(OC)c(OC)cc31)O2 | -2%[12.9 µM] | ? | 40%[11.4 µM] | -3%[22.9 µM]
Cc1cccc(NC(=O)C2CCN(S(=O)(=O)c3ccc4c(c3)NC(=O)CO4)CC2)c1 | 10% | 6% | -23% | -7%
CCN1C(=O)NC2C1N(S(C)(=O)=O)CCN2S(C)(=O)=O (configuration not stated) | 0% | 7% | -22% | ?
CCc1ccc(NC(=O)CN(C(=O)N2CCN(CC)CC2)S(=O)(=O)c2ccc(C)cc2)cc1 | · | 0% | 10% | ?
C=CC(=O)Nc1sc2c(c1C(N)=O)CCCC2 | · | 40µM* | -16% | ?
Cc1ccc[n+](CC(=O)Nc2ccc([N+](=O)[O-])cc2)c1 | -24% | 35µM* | -23% | -13%
O=C(O)C1(C(=O)O)CCC1 | · | 1% | -11% | ?
CCc1ccc(CNc2ccc3c(c2)ncn3CC)cc1 | 2% | 4.5µM* | 0% | -4%
COc1cccc(OC)c1C(=O)NC(C)CCc1ccccc1 (configuration not stated) | 0% | -3% | -8% | ?
CN(C)[C@H]1C(=O)C(C(=O)NCN2CCCC2)=C(O)[C@]2(O)C(=O)C3=C(O)c4c(O)cccc4[C@@](C)(O)[C@H]3C[C@@H]12 | 4.5µM* | · | · | ·
